# Results reported in PubChem BioAssay (NCI).
# This is part of a sample that, as a whole, favours compounds with a hit. Of some 79,000 tested, about 15% had one in any assay. A number with no mark means an inactive call. Activity calls are given as the source filed them. No stated cut-off is given here; in the data, active means growth inhibition above about 70%; inactive means the rest.
# Columns and labels:
# [1] = NCI Yeast Anticancer Drug Screen. Data for the rad50 strain (AID 155);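 further: 0% = growth of vehicle-only cultures of the same strain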; settings: S. cerevisiae rad50 strain growth inhibition; at 50.0 µM; stronger effect = higher value
# Procedure, shortened: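 Relative growth inhibition (compound vs vehicle) was measured in yeast with a defined repair-gene alteration.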
# [2] = NCI Yeast Anticancer Drug Screen. Data for the mec2-1 strain (AID 157); settings: S. cerevisiae mec2-1 strain, at 50.0 µM, stronger effect = higher value
# Procedure, shortened: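 Mutant yeast (mec2-1) grown with compound; growth inhibition relative to vehicle control reported.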
# [3] = NCI Yeast Anticancer Drug Screen. Data for the sgs1 mgt1 strain (AID 161);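 further: 0% = growth of cultures given vehicle only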; settings: S. cerevisiae sgs1 mgt1 strain, at 50.0 µM, stronger effect = higher value
# Procedure, shortened: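 Compounds are added to genetically altered yeast, and growth is compared with cultures given vehicle alone to give percent inhibition.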
# [4] = NCI Yeast Anticancer Drug Screen. Data for the cln2 rad14 strain (AID 165);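 further: 0% = growth equal to vehicle treated cultures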; settings: S. cerevisiae cln2 rad14 strain, at 50.0 µM, stronger effect = higher value
# Procedure, shortened: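 Readout is yeast growth inhibition versus vehicle-treated controls, using a strain with cln2 and rad14 alterations exposed to compound.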
# [5] = NCI Yeast Anticancer Drug Screen. Data for the bub3 strain (AID 167); settings: S. cerevisiae bub3 mutant strain, at 50.0 µM, stronger effect = higher value
# Procedure, shortened: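 Screening used yeast with an engineered genetic alteration affecting cell cycle control. Compound-exposed cultures were compared with vehicle cultures, and reduced growth was taken as inhibition.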
# [6] = NCI Yeast Anticancer Drug Screen. Data for the mlh1 rad18 strain (AID 175); settings: S. cerevisiae mlh1 rad18 strain growth inhibition; at 50.0 µM; stronger effect = higher value
# Procedure, shortened: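 Genetically defined yeast (DNA repair-deficient) exposed to compounds; growth inhibition determined relative to vehicle.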
SMILES,growth inhibition [1] [%],growth inhibition [2] [%],growth inhibition [3] [%],growth inhibition [4] [%],growth inhibition [5] [%],growth inhibition [6]
CC(C)=CCS(=O)c1ccccc1NC1=CC(=O)CC(C)(C)C1 (stereo not drawn),-16.2,-26.1,-37.6,-7.55,-5.8,-3.55%
Nc1nc2c(ncn2CC2CCOC2=O)c(=O)[nH]1 (stereo not drawn),-19.1,-17.9,-18.7,4.4,-5.85,-14.8%
CCN(CC)CCCC(C)=O,9.25,21.6,28.2,18.6,13,3.4%
OCC(F)(F)C(F)(F)C(F)(F)C(F)(F)C(F)(F)C(F)(F)C(F)(F)C(F)F,23.9,-11.2,-30.8,-11.5,5.15,8.6%
CC(C)(C)n1nc(C2CC2)cc1NC(=O)Nc1ccc(Cl)cc1,-0.55,-8.25,-8.55,8.85,-2.55,2.4%
CN1C(=O)CC(c2cccc(C3CC(=O)N(C)C3=O)n2)C1=O (stereo not drawn),-18.6,-23.7,-17.6,-5.8,-11.7,-13.7%
CCN(CC)CCCNc1ccc2nnn3c4ccc(O)cc4c(=O)c1c23,-15.6,-7.9,-7.35,25.3,-6.5,6.65%
Cc1cn(C(=O)NC23CC4CC(CC(C4)C2)C3)c(=O)[nH]c1=O,14.8,1.6,11.1,9.65,10.9,82.2% (active)
CC1=CC(C)(C)Nc2ccccc2N1,-7.1,-4.85,-8.8,14.2,-3,1.45%
O=C(O)C1CCCCN1C(=O)c1ccccc1 (stereo not drawn),-26.6,-8.4,-12.2,-0.05,-21.2,-15.5%
NC(=O)N/N=C/c1c(Cl)cccc1Cl,15.9,17.2,1.4,-10.7,-27.6,31.5%
Cc1nc2c(cc1C#N)C(Nc1ccc(Cl)cc1)Oc1ccc([N+](=O)[O-])cc1-2 (stereo not drawn),-4.6,-12.3,0.5,-32.2,-36.5,-7.5%
CCOC(=O)C(CO)NC(=O)C[NH-].CCOC(=O)C(CO)NC(=O)C[NH-].[Cl][Pt+2][Cl] (stereo not drawn),-12.5,-8.55,-17.4,-34.4,-3.5,12.2%
CCOC(CN1CCCCC1)OCC,-7.85,-7.6,17.1,8.7,-1.6,6.65%
Cc1nn(C(=O)c2ccncc2)c2c1C(c1ccccc1)SC(N)=N2 (stereo not drawn),-2.9,-20.1,18.9,9.55,15.1,2.35%
N#CCCN(CCC#N)Cc1ccc2c(O)c(CN(CCC#N)CCC#N)ccc2c1O,23.8,7.35,3.35,-1.65,-0.15,3.65%
COc1cccc(CN(CCc2cccc(OC)c2OC)C(=O)CN2CCOCC2)c1O,-3.8,9.35,-0.05,8.8,4.9,-23.1%
Cn1c(=O)n(C2OC(CO)C(O)C2O)c2ncnc(N)c21 (stereo not drawn),8.9,0.55,-5.8,-43.1,-2.9,4.65%
COC(=O)/C=C/c1cc2c(cc1-c1c(C(=O)O)cc(OC)c(OC)c1OC)OCO2,-11.2,-0.55,-18.8,-3.4,-28.4,-8.05%

SMILES,growth inhibition [1] [%],growth inhibition [2] [%],growth inhibition [3] [%],growth inhibition [4] [%],growth inhibition [5] [%],growth inhibition [6]
CCOC(=O)C(NC(N)=O)C(=O)OCC,-1.05,15,0.95,-34.7,21.9,4.7%
N#CC1C=Cc2ccccc2N1C(=O)Oc1ccccc1 (stereo not drawn),1.5,14.3,10.6,18.6,-7.8,16.6%
COc1ccc(C(O)c2ccc(C)cc2)cc1 (stereo not drawn),-14.1,-4.2,-43,-27.6,-27.4,-17.3%
NNC(=O)CC(N)C(N)=O (stereo not drawn),-4.1,3.5,-3.25,13.3,27.4,16.5%
COc1ccc(CCNC(=O)C(=O)c2c[nH]c3ccccc23)cc1OC,12.6,18.8,22.4,14.3,9.55,25.2%
CC(=O)OCCOCNC(=S)NN,-7.55,7.8,11.2,-16.3,-3.95,-4.8%
FC(F)(F)c1cc(NC(=S)SCc2ccc(Cl)cc2)ccc1Cl,22.8,8.7,16.2,14.6,13.6,11.2%
OCC(O)c1ccc(Cl)cc1 (stereo not drawn),-23,-17.6,-14.8,-14,-15.8,-0.3%
OC1CC2c3ccccc3C1c1cccc[n+]12 (stereo not drawn),16.2,-9.85,-4.1,-38.7,4.65,14.7%
CCN(CC)c1ccc(/C=C(\C)c2nc3ccc(Cl)cc3[nH]2)cc1,-5.35,6.6,4.5,7,-5.95,-4.75%
Cc1ccc(NC(=O)C(=O)CC(=O)c2c(C)n([O-])c3ccccc3[n+]2=O)cc1C,-6.2,-1.55,1.25,9.35,0.2,11.9%
CCOC(CS(=O)(=O)CC(N)=O)OCC,6.3,0.45,-3.75,-29.4,-11.8,5.8%
COc1ccc(/C=C/C(=O)C(C)(CN(C)C)CN(C)C)cc1,0.95,-13.8,4.95,6.85,-11.2,11.8%
Br/C(=N\Nc1nn[nH]n1)c1ccncc1,-15.1,1.75,-26.1,-22,-21.8,-28.9%
CC(=O)CCC1(C)CCCC(C)(C)CC1=O (stereo not drawn),-1.3,5.15,3.75,-9.55,-28,-12.2%
N#C/C(=C\N1CC(=O)NC1=S)C(N)=O,-79.8,-12.6,-30.9,-22.1,-23.2,-69.5%
Nc1cc(N)cc([N+](=O)[O-])c1,-9.75,-16.4,-8,-13.7,8.8,15.2%
O=[N+]([O-])c1ccc(SC2=NCCCN2)c(Cl)c1,36.7,-0.55,33.9,11.1,32.6,26.1%
CCN(CC)CCN1C(=O)c2c(c(-c3ccccc3)c3ccccc3c2-c2ccccc2)C1=O,21.6,35.2,21.6,13.2,27.4,28%
